Data taken from the supplement of paper PMC6607015.
Where a name gives a salt, the structure may show the parent alone.

What was measured:
Settings in all cases: compound concentration in added solution (µM; 5 µl added to 20 µl cells): 10; 18 h
[1] = system: A431; assay: LBPA endosome anti-LBPA integrated intensity (sum per cell), Z-score; higher = more LBPA staining
How it was run: (§1)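 After 18 h on 5 µl of 10 µM compound solution in duplicate 384-well imaging plates, HeLa MZ or A431 cells, seeded at 3,500 per well in 20 µl, were fixed with 4% PFA. They were then labelled with 6C4 anti-LBPA antibody, filipin, propidium iodide and CellTracker green, and four 20× fields were recorded per well. Integrated LBPA or filipin intensity per cell, whole-cell or within LBPA endosomes, came from MetaXpress segmentation and was normalised to Z-scores in AcuityXpress.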

[2] = system: HeLa MZ; assay: as above
How it was run: as §1

[3] = system: A431; assay: whole-cell filipin (free cholesterol) integrated intensity, Z-score; higher = more cholesterol staining
How it was run: as §1

[4] = system: HeLa MZ; assay: as above
How it was run: as §1

[5] = system: A431; assay: filipin (cholesterol) integrated intensity within LBPA endosomes, Z-score; higher = more cholesterol in LBPA endosomes
How it was run: as §1

[6] = system: HeLa MZ; assay: as above
How it was run: as §1

Compound	LBPA endosome anti-LBPA integrated intensity (z-score) [1]	LBPA endosome anti-LBPA integrated intensity (z-score) [2]	whole-cell filipin (z-score) [3]	whole-cell filipin (z-score) [4]	filipin (z-score) [5]	filipin (z-score) [6]
COc1ccc2cc([C@H](C)C(=O)O)ccc2c1 [Naproxen]	-0.53	-0.655	-0.923	-0.439	-0.525	-0.644
CC(=O)Nc1ccc(O)cc1 [Acetaminophen]	-0.388	0.0073	-0.156	-0.518	-0.48	-0.412
Cc1cnc(C(=O)O)c[n+]1[O-] [Acipimox]	-0.468	-0.426	-0.532	-0.464	-0.503	-0.519
COc1ccc2[nH]c([S+]([O-])Cc3ncc(C)c(OC)c3C)nc2c1 (centres undefined) [Omeprazole]	-0.534	-0.664	-0.421	-0.0929	-0.508	-0.373
COc1ccc2c(c1)N(C[C@H](C)CN(C)C)c1ccccc1S2 [Methotrimeprazine maleat salt]	2.94	1.48	1.03	-0.207	1.82	1.55
COc1ccccc1OCC(O)CO (centres undefined) [Guaifenesin]	-0.398	-0.463	-0.553	-0.523	-0.471	-0.504
CNCCCC12CCC(c3ccccc31)c1ccccc12 [Maprotiline hydrochloride]	1.93	0.295	1.09	1.4	2.92	3.38
CC(=O)NS(=O)(=O)c1ccc(N)cc1 [Sulfacetamide sodic hydrate]	-0.453	-0.433	-0.701	-0.53	-0.475	-0.628
CCOC(=O)[C@H](CCc1ccccc1)N[C@@H](C)C(=O)N1CCC[C@H]1C(=O)O [Enalapril maleate]	-0.644	-2	-1.09	-0.795	-0.578	-0.713
CN(C)CCOc1ccc(/C(=C(/CCCl)c2ccccc2)c2ccccc2)cc1 [Toremifene]	2.64	0.267	2.3	1.93	2.35	3.94
O=C(O)CCC(=O)c1ccc(-c2ccccc2)cc1 [Fenbufen]	-0.493	0.243	-0.496	-0.311	-0.512	-0.583
O=C(O)c1ccccc1C(=O)Nc1ccc(S(=O)(=O)Nc2nccs2)cc1 [Phthalylsulfathiazole]	-0.455	-0.249	-0.41	-0.101	-0.471	-0.557
Cc1cnc(C(=O)NCCc2ccc(S(=O)(=O)NC(=O)NC3CCCCC3)cc2)cn1 [Glipizide]	-0.539	0.251	-1.07	-1.32	-0.587	-0.757
C[C@](N)(Cc1ccc(O)c(O)c1)C(=O)O [Methyldopa (L,-)]	-0.446	-0.811	-0.449	0.0391	-0.366	-0.319
N=C(N)NS(=O)(=O)c1ccc(N)cc1 [Sulfaguanidine]	-0.422	-1.14	-0.502	-0.128	-0.444	-0.493
CN1CCC[C@@H]1CCO[C@](C)(c1ccccc1)c1ccc(Cl)cc1 [Clemastine fumarate]	2.28	0.882	0.619	-0.348	2.73	1.84
COc1ccc(CN(CCN(C)C)c2ccccn2)cc1 [Pyrilamine maleate]	-0.379	0.813	-0.723	-0.374	-0.426	0.0714
CO[C@H]1/C=C/O[C@@]2(C)Oc3c(C)c(O)c4c(O)c(c5c(nc6cc(C)ccn65)c4c3C2=O)NC(=O)/C(C)=C\C=C\[C@H](C)[C@H](O)[C@@H](C)[C@@H](O)[C@@H](C)[C@H](OC(C)=O)[C@@H]1C [Rifaximin]	-0.465	-0.154	0.151	0.344	-0.307	-0.143
CCCCNc1ccc(C(=O)OCCOCCOCCOCCOCCOCCOCCOCCOCCOC)cc1 [Benzonatate]	-0.445	-0.231	-0.686	-0.896	-0.427	-0.476
C[N+]1(CCCCC[N+]2(C)CCCC2)CCCC1 [Pentolinium bitartrate]	-0.453	-0.278	-0.653	-0.161	-0.437	-0.405
CCCNCC(O)COc1ccccc1C(=O)CCc1ccccc1 (centres undefined) [Propafenone hydrochloride]	3.53	1.93	2.04	1.83	2.65	2.28
O=C(Nc1ccccc1)OCC(CN1CCCCC1)OC(=O)Nc1ccccc1 (centres undefined) [Diperodon hydrochloride]	1.44	2.96	0.922	-0.386	1.23	1.1
COc1c(O[C@@H]2O[C@H](CO)[C@@H](O)[C@H](O)[C@H]2O)cc2c(c1OC)-c1ccc(SC)c(=O)cc1[C@@H](NC(C)=O)CC2 [Thiocolchicoside]	-0.551	-0.233	-0.589	-0.789	-0.477	-0.471
CC(COc1ccccc1)N(CCCl)Cc1ccccc1 (centres undefined) [Phenoxybenzamine hydrochloride]	-0.295	-0.519	-0.105	0.141	-0.396	-0.505
